Rows were chosen to be rich in hits. Some 1.6% of all compounds tested hit in one or more screens of this group.
LYPLA2 counter: counter-screen for PME1 inhibitors: inhibitors of human LYPLA2 | 320,000 tested, 0.38% active | recombinant LYPLA2, FP-Rh probe fluorescence polarization | O95372 | inhibition, % at 5.9 µM;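 active = inhibition above the screen-wide mean plus 3 SD, limit set per campaign, cut at about 26% in these data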;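 note: 0% = LYPLA2 with DMSO and 100% = wells lacking LYPLA2 enzyme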
MEX-5 binding: C. elegans MEX-5 TCR-2 RNA binding activity. activity score (negative = inhibition of binding), % at 10 µM. 300,000 tested, 0.38% active. Q9XUB2. MEX-5/FITC-TCR2 RNA binding, fluorescence polarization; hits give low values;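 active = inhibition past about -25% in most replicates, and total fluorescence under double the plate's negative control median, limit read from the data; inconclusive = replicates evenly split on the limit, or fluorescence at least double controls; inactive = too little inhibition in most replicates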;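 note: 0% = DMSO and -100% = 5 µM competing unlabeled TCR2 RNA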
LYPLA1 counter: counter-screen for PME1 inhibitors: inhibitors of human LYPLA1; 320,000 tested, 0.16% active; inhibition, % at 5.9 µM; O75608; recombinant LYPLA1, FP-Rh probe fluorescence polarization;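 active = inhibition above the mean of all tested compounds plus 3 SD, set per campaign, cut at about 14% in these data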;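 note: inhibitors block serine hydrolase probe labeling of LYPLA1 so polarization falls; 0% = enzyme with DMSO and 100% = wells lacking LYPLA1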
Fam108B counter: Fam108B inhibition, counter-screen for RBBP9 inhibitors; recombinant Fam108B, FP-Rh probe fluorescence polarization; AID 1947; 300,000 tested, 0.33% active; inhibition, % at 9.51 µM;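 active = inhibition above the screen mean inhibition plus 3 SD, computed separately per campaign, cut at about 18% in these data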;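 note: inhibitors lower polarization as less probe binds the enzyme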
PREPL inhibitor: inhibitors of human prolyl oligopeptidase-like enzyme PREPL | AID 2751 | 320,000 tested, 0.68% active | inhibition, % at 5.96 µM | recombinant PREPL, fluorescence polarization activity-based probe | Q4J6C6; in the data active = inhibition above about 43%;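 note: 0% = enzyme with DMSO and 100% = wells lacking enzyme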
Target sequence (Q4J6C6 whole entry, looked up): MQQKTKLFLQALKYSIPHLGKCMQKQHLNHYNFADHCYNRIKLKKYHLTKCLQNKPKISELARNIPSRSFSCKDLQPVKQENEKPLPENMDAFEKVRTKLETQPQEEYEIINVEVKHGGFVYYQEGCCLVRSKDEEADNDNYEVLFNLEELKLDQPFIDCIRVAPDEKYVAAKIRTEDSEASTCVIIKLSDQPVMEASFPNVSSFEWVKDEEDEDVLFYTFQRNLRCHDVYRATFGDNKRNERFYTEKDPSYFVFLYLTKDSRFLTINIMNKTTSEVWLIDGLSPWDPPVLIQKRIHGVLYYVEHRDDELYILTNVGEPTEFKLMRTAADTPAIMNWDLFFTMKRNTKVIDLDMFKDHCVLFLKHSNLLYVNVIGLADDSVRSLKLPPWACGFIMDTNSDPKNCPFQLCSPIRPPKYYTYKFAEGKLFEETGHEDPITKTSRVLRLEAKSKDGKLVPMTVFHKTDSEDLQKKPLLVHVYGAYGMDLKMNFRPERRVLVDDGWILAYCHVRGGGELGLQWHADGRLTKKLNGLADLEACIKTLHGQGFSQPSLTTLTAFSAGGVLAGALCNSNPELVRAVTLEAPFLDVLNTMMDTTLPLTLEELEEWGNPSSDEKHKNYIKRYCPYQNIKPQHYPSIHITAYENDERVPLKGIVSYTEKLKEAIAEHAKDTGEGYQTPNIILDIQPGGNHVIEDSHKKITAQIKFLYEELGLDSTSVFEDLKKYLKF
PME-1 primary: blocks human protein phosphatase methylesterase 1; Q9Y570; inhibition, % at 5.9 µM; 320,000 tested, 0.53% active; recombinant PME-1, FP-Rh probe fluorescence polarization;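 active = inhibition above the campaign mean of all compounds plus 3 SD, cut at about 26% in these data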;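 note: competitive labeling of PME-1 active site by serine hydrolase directed probe; 0% = PME-1 with DMSO and 100% = wells lacking PME-1 enzyme; inhibitors block probe labeling so polarization falls and inhibition rises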
The depositor's hits bear a star; ? = inconclusive; / = not tested or not shown.

SMILES | LYPLA2 counter | MEX-5 binding | LYPLA1 counter | Fam108B counter | PREPL inhibitor | PME-1 primary
COc1cc(C#N)c(NC(=O)CN2CCC(C(N)=O)CC2)cc1OC | -0.9 | 2.4 | 2.1 | 3.2 | 8.2 | 4.0
CCOC(=O)C1=C(CSc2nc3c(cc2C#N)CN(C)CC3)OC(N)=C(C#N)C1c1ccncc1 (stereo not drawn) | -4.7 | -50.9* | 2.5 | 9.6 | 26.9 | -4.7
O=C(O)c1cccc(-n2c(/C=C/c3cccc([N+](=O)[O-])c3)nc3ccccc3c2=O)c1 | -1.9 | 0.2 | -1.9 | 2.2 | 0.9 | 0.4
O=c1[nH][nH]c2cc(=O)n(-c3cccc(C(F)(F)F)c3)nc12 | 2.3 | -46.4* | 1.9 | 5.0 | 7.4 | 37.4*
CC(=O)c1ccc(N2CCN(C(=S)Nc3ccc(Oc4ccccc4)cc3)CC2)cc1 | 32.1* | 3.6 | 4.6 | -3.2 | 10.3 | 2.1
CCN(CC)C(=O)Cn1c(=O)c2ccccc2n2c(=S)sc(-c3cccc(C)c3)c12 | 0.2 | -66.7* | 0.7 | -1.5 | 15.8 | -0.8
C/C(=N\NC(=O)c1ccc(Br)cc1)C1C(=O)c2ccccc2C1=O | 1.5 | 3.0 | 18.2* | 15.8 | 5.2 | 9.9
CCOc1cc(/C=C2\N=C(SCC)SC2=O)cc([N+](=O)[O-])c1OC(C)=O | 5.9 | -2.8 | 11.5 | 13.7 | 4.5 | 35.0*
COc1cc(C(=O)NC(=S)NNC(=O)c2cnccn2)cc(OC)c1OC | 5.6 | -46.5* | -0.5 | 6.7 | 12.5 | 2.6
COc1ccc(NC(=O)CN(C)CC(=O)NC2CCC(C)CC2)cc1 (stereo not drawn) | 7.3 | / | 3.5 | / | -1.1 | -0.6
N#Cc1ccccc1Cn1c(=O)n(-c2ccc(CC(=O)NCc3ccco3)cc2)c(=O)c2sccc21 | -2.7 | -4.1 | -2.4 | -0.7 | -1.3 | 37.3*
Cc1nc2cc(C)c(C)cc2s1 | -0.3 | 1.9 | -2.9 | -0.8 | 3.6 | -2.5
O=C1C=C(O)c2c(O)cc(O)c(O)c2C1=O | 9.2 | -99.7* | 0.3 | 15.8 | 30.4 | 10.3
COc1cc(/C=N/NC(=O)c2cc[n+]([O-])cc2)cc(OC)c1OC | 1.7 | 2.0 | -0.6 | -0.8 | 17.2 | -1.0
CN1CCN(C(=O)c2cc(Oc3c(F)c(F)c(F)c(F)c3F)cc(C(=O)N3CCN(C)CC3)c2)CC1 | -2.1 | -1.5 | -1.4 | 0.7 | 4.6 | 1.9
CCNC(=O)c1cc2c(=O)n3cccc(C)c3nc2n(CCc2ccccc2)c1=N | 2.1 | -65.8* | -1.8 | -1.1 | 23.7 | 1.1
CCOC(=O)c1c(C)[nH]c(C(=O)N/N=C/c2cc([N+](=O)[O-])ccc2O)c1C | 2.6 | -3.0 | -2.1 | 1.9 | 4.4 | -0.7
Cc1ccc(O)c(C=Nc2cc(C)ccc2O)c1 | -2.5 | -2.5 | 1.7 | 0.6 | 6.7 | -3.5
COc1cccc(/C=N/Nc2nc3ccccc3n3cnnc23)c1O | -3.2 | -4.7 | -3.2 | 11.2 | 41.1 | 29.0*
C[C@@H]1CC[C@]2(O[C@H](CCO)C[C@@H](O)[C@@H]2O)O1 | -2.2 | 0.6 | -3.8 | 0.8 | 6.0 | -0.7
COc1cc(COCC(O)CN2CCN(CCN3C(=O)c4cccc5cccc(c45)C3=O)CC2)cc(OC)c1OC (stereo not drawn) | 10.9 | -15.6 | 0.6 | 1.3 | -1.5 | -7.9
O=[N+]([O-])c1cccc(S(=O)(=O)NCCc2ccccc2)c1 | 4.5 | 0.2 | 1.9 | 2.2 | 5.1 | 1.2
CCNC(=O)c1ccccc1-c1nc(-c2ccccc2)no1 | 2.4 | -1.5 | 3.7 | -0.6 | 7.3 | 1.8
N#CCC(N)=C(C#N)C#N | -0.5 | -37.6* | 1.6 | -0.8 | 5.1 | -7.8
Cc1cccn2c(=O)c3cc(C(=O)NC4CCCC4)c(=N)n(CCc4ccccc4)c3nc12 | -2.1 | -38.7* | 1.8 | 1.1 | 17.0 | 5.1
SMILES | LYPLA2 counter | MEX-5 binding | LYPLA1 counter | Fam108B counter | PREPL inhibitor | PME-1 primary
Cc1ccc(C(=O)Nc2onc(C)c2C#N)cc1 | -2.4 | 0.9 | 0.3 | 1.8 | -4.6 | -2.1
COc1ccccc1CCC(=O)OCc1csc(CC(=O)Nc2ccccc2C)n1 | -4.4 | -26.7* | -2.7 | -3.8 | 7.2 | 1.5
O=S(=O)(NNC(=S)Nc1ccc(S(=O)(=O)Nc2ncccn2)cc1)c1ccc(Br)cc1 | 3.6 | -99.2* | -0.8 | -0.6 | -2.0 | 3.2
FC(F)(F)c1ccc(N2CCN(Cc3ccc4c(c3)OCO4)CC2)nc1 | 7.4 | 0.5 | 0.1 | 0.9 | 5.0 | 6.8
CC(=O)N1CCN=C1SCc1cccc(F)c1 | 0.3 | -1.7 | 3.0 | -1.0 | 16.2 | -4.0
COc1cc(Sc2ccc(C)cc2)c(OC)cc1N | 5.5 | -0.1 | 1.1 | 6.2 | 47.2* | 3.6
COc1ccc(NC(=O)CCNS(=O)(=O)c2ccc(NC(C)=O)cc2)cc1Cl | 1.6 | 1.2 | -1.2 | -2.1 | -5.9 | -1.4
CCc1nc(C)ccc1OC(=O)C12CC3CC(CC(C3)C1)C2 | 7.9 | 2.4 | 2.6 | -1.7 | -2.7 | -4.5
Cc1ccc(-c2c(C(=O)NC(C)C)oc(=O)c3ccccc23)cc1 | -0.9 | 0.5 | -3.0 | 7.2 | 1.6 | 0.0
Cc1c(Br)cc(C(=O)O)c(C)c1C | 2.7 | 0.1 | -0.8 | 0.2 | -5.2 | -3.1
NC1=NC[C@H](Cc2ccccc2)N1CCCCC1CCCCC1 | 2.2 | 2.9 | -0.5 | 0.7 | -2.3 | 5.4
CCOC(=O)N1CCN(S(=O)(=O)c2ccc3c(c2)CC(C)N3C(=O)C2CC2)CC1 (stereo not drawn) | 1.1 | 2.8 | 3.8 | -0.6 | -1.3 | -1.5
CC(CCc1ccccc1)NCc1cccc2ccccc12 (stereo not drawn) | -1.4 | -3.5 | 0.9 | 1.6 | -28.7 | 2.4
COc1cc(/C=C/c2ccc3cccc(O)c3n2)ccc1O | 8.8 | -13.9 | 6.1 | 13.7 | 28.1 | 33.9*
O=C(N/N=C1\C(=O)c2cccc3cccc1c23)c1ccc(O)cc1 | -6.0 | 0.3 | -7.0 | -9.5 | 2.7 | -0.6
CCOC(=O)c1ccc(S(=O)(=O)NC2CC2)cc1 | -0.7 | 0.7 | 0.1 | 1.7 | -5.7 | 1.4
CCN(CC)CCN1C(=O)c2cccc3cc(N)cc(c23)C1=O | 10.6 | -68.6* | 4.9 | 3.0 | 42.3 | 7.7
COc1cccc(-c2nc(NC3CCCC3)c3ccccc3n2)c1O | 0.0 | -0.3 | -5.0 | 15.0 | 22.5 | 27.4*
O=C(CN1CCN(c2ccc(O)cc2)CC1)Nc1cc(S(=O)(=O)N2CCCC2)ccc1Cl | 3.2 | 0.0 | 2.5 | 3.0 | 13.8 | 36.9*
Cc1c(CCOC(=O)c2ccc(Cl)cc2Cl)sc[n+]1CC(=O)c1ccccc1 | / | / | / | / | -17.4 | /
CCOC(=O)C1=C(C)OC(N)=C(C#N)C1c1ccc(O)c(OC)c1 (stereo not drawn) | 4.1 | -39.6* | 1.8 | -2.2 | -0.5 | -0.5
O=C1c2ccccc2C(=O)N1c1cccc(-c2csc(Nc3ccc4c(c3)OCO4)n2)c1 | -6.4 | / | -19.1 | 20.5* | 9.8 | 20.2
O=C1CC(NN2CCCCC2)C(=O)N1c1ccccc1 (stereo not drawn) | 2.5 | -1.0 | 2.7 | -1.2 | -10.2 | -4.9
